Bioassay records from PubChem.
Pf growth 48h: inhibits P. falciparum growth in the first generation, 48 h; P. falciparum luciferase growth in erythrocytes, 48 h; Potency, µM (highest dose often 28.7 µM), for inactives: at the top dose activity change, negative = inhibition, most hits filed as inhibitors; 310,000 tested, 5.9% active; also: potency is read from the fitted curve at half-maximal effect; % is scaled to controls: 0 for no effect and ±100 for the full control effect
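Parasite viability was followed by luminescence of a genomically integrated firefly luciferase. Cultures held 0.1% parasitemia at 2% hematocrit (final), incubated under 5% CO2 at 37 C.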
NS1 function inh: influenza NS1 inhibition | 270,000 tested, 0.4% active | Potency, µM (doses to about 46.1 µM), without a hit: top-dose activity, positive = more growth; calls by dose curve; also: potency is read from the fitted curve at half-maximal effect; actives are rising curves; nearly all actives have a fitted effect of over 50% in size
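A cell-based growth assay was used: compounds that relieve NS1-induced slow growth of budding yeast raise OD600. Assay medium was yeast nitrogen base with ammonium sulphate and -URA supplement, pH 6.0, with 2% galactose.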
Shiga inhibitor: Shiga toxin inhibition; AID 2315; 290,000 tested, 9.2% active; inhibition, % at 38.7 µM; Vero cells, Shiga toxin protein synthesis inhibition reporter; in the data active = inhibition mostly above about 28%, no sharp cut-off; inactive = mostly below about 43%; also: 0% is about no effect
Cycloheximide cs: counter-screen for Shiga toxin inhibitors: cycloheximide protein synthesis inhibition; cell reporter, cycloheximide protein synthesis inhibition counterscreen; max response, %; 300,000 tested, 12% active; AID 2314; in the data active = max response mostly above about 13%, no sharp cut-off; inactive = mostly below about 14%; also: read at 38.3 µM for the half of the compounds with a filed dose; 0% is about no effect
Pf growth 96h: inhibits malaria parasite growth, 96 h | Potency, µM (titrated, usually from 28.7 µM), for the others: top-dose activity change, negative = inhibition, usual class: inhibitors | P. falciparum luciferase reporter growth, 96 h | 320,000 tested, 6.9% active; also: potency is read from the fitted curve at half-maximal effect; % is scaled to controls: 0 for no effect and ±100 for the full control effect
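Infected RBCs, 2% Hct / 0.05% parasitemia final; luciferase-reporter P. falciparum; cpd 96 h, 37 C, 5% CO2; luciferase detection reagent; luminescence.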
Sm TGR inh: inhibitors of Schistosoma mansoni thioredoxin glutathione reductase. Q962Y6. purified TGR, DTNB reduction, TNB absorbance 405 nm. AID 485364. 360,000 tested, 3% active. Potency, µM (series often up to 114 µM), for the others: at the highest dose activity change, negative = inhibition, actives largely listed as inhibitors; also: potency is read from the fitted curve at half-maximal effect; % is scaled to controls: 0 for no effect and ±100 for the full control effect; nearly all actives have a fitted effect of over 60% in size
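Kinetic colorimetric format: TGR-catalysed, NADPH-driven DTNB reduction monitored via TNB absorbance. Enzyme dispensed at 20 nM; compound exposure 15 min at room temperature before reaction start.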
Active calls of the source: *; i = inactive; ? = inconclusive; nt = no result given; [ ] = dose if it differs, or a comment. Rows were chosen to be rich in hits. Some 21% of all compounds tested hit in one or more screens of this group. Unless noted, calls follow the shape of the dose curve; as a rule, active = well fitted curve in the direction sought with a large enough effect; inconclusive = small, poorly fitted or top-dose-only effect, or another doubt; inactive = no such curve, though single readings can be large; an effect the other way counts as inactive or inconclusive.

SMILES | Pf growth 48h | NS1 function inh | Shiga inhibitor | Cycloheximide cs | Pf growth 96h | Sm TGR inh
CC(C)(C)n1ncc2c(=O)n(CC(=O)NCc3ccccc3Cl)cnc21 | 13.9% | -3.1% | 63.7* | 32.2* | ? | 2.3%
O=c1cc(O)c2c(=O)n(-c3ccccc3)c3c(c2o1)CCCCC3 | 6.4% | 11.1% | 12.4 | -2.7 | 16.4% | 2.4%
COCCCNC(=O)c1ccc(CSCc2ccc(C)cc2)o1 | ? | -7.3% | 34.5 | -0.7 | 20.0% | 39.8µM*
O=C(c1ccc(Cl)cc1)N1CCN(CCc2ccccn2)CC1 | 12.7% | 3.4% | -3.2 | 1.9 | 4.4% | -8.3%
Cn1c(N)c(C(=O)COC(=O)CC2CC3CCC2C3)c(=O)n(C)c1=O (centres undefined) | ? | -4.9% | -11.7 | 0.7 | -61.4% | 4.9%
Cn1nnnc1SCCNCc1cc(Br)ccc1OCc1ccccc1Cl | nt | nt | nt | nt | nt | 22.7%
CCCCC1(C(=O)OC)NC(c2ccc(O)cc2)C2C(=O)N(c3ccccc3)C(=O)C21 (centres undefined) | 6.7% | 9.3% | nt | -3.6 | 71.8% | 1.6%
CCC1(c2cccc(O)c2)CCCCN(C)C1 (centres undefined) | -4.0% | nt | nt | nt | 14.2% | -6.5%
O=C(COC(=O)CCN1C(=O)c2cccc([N+](=O)[O-])c2C1=O)NCc1ccccc1 | 382.6% | nt | -6.1 | -5.2 | 31.4% | 79.4µM*
O=C(Nc1ccncc1)c1cccc(S(=O)(=O)N2CCN(c3ccc(F)cc3)CC2)c1 | ? | nt | nt | nt | 11.7µM* | 1.5%
CC(=O)Nc1ccc2c(c1)CC1(C(=O)N(C)C(=O)N(C)C1=O)C1CCCN21 (centres undefined) | nt | 11.9% | -14.6 | -5.3 | 19.6% | 44.7µM*
Cc1ccc(C(=O)NCCc2nnc3ccc(SCC(=O)N4CCCCC4)nn23)cc1 | 3.1% | 3.5% | 16.5 | 16.0 | ? | -18.7%
COc1cc2c(cc1OC)n(CC(=O)Nc1ccc(C)cc1C)c(=O)n1nc(-c3ccccc3)nc21 | nt | nt | nt | nt | nt | 17.0%
CNC(=O)c1c(NC(=O)c2ccc(S(=O)(=O)N3CCCCC3C)cc2)sc2c1CCN(C)C2 (centres undefined) | ? | -6.8% | -5.1 | -4.2 | 10.4µM* | -27.8%
O=C(CCS(=O)(=O)c1cccc2nonc12)NC1CCCCCC1 | 7.3% | -4.4% | -4.3 | 10.8 | -13.3% | 44.7µM*
CC[C@H]1OC(=O)[C@H](C)C(=O)[C@H](C)[C@@H](OC2O[C@H](C)C[C@H](N(C)C)[C@@H]2O)[C@@](C)(OC)C[C@@H](C)C(=O)[C@@H](C)C2N(CCCCn3cnc(-c4cccnc4)c3)C(=O)O[C@@]21C (some centres undefined) | ? | nt | nt | nt | 13.5µM* | nt
CCn1cc(CN2CCc3c([nH]c4ccccc34)C2c2cccc(OC)c2)c(C)n1 (centres undefined) | 11.7µM* | -3.5% | 10.6 | -1.7 | ? | -35.9%
CC(=O)Nc1ccc(OCC(O)CN2CCN(c3cccc(Cl)c3)CC2)cc1 (centres undefined) | ? | -13.0% | -5.1 | 8.7 | 10.4µM* | 13.9%
CC(C)(C)OC(=O)NCCCCCNC(=O)c1[nH]cnc1C(=O)N[C@@H](CCCCNC(=O)OC(C)(C)C)C(=O)OC(C)(C)C | 9.28µM* | 8.8% | 7.4 | 6.7 | 0.0% | 0.8%
CCCCCCCc1ccc(-c2ccc(O)cc2)nc1 | ? | -66.0% | 80.7* | 30.7* | 5.6% | nt
CCNC(=O)/C(C#N)=C/c1c(N2CCCCCC2)nc2ccccn2c1=O | ? | 3.9% | -8.2 | -3.7 | ? | -6.4%
Cc1ccc(N2CCN(C(=O)c3cn(C)c4ccc(S(=O)(=O)N(C)C)cc4c3=O)CC2C)cc1 (centres undefined) | nt | nt | nt | nt | nt | -1.1%
Cc1ccc(N2CCN(C(=O)c3ccc(Nc4nc5ccccc5n5nnnc45)cc3)CC2)c(C)c1 | nt | nt | nt | nt | nt | 5.2%
CCOC(=O)Cc1csc(NC(=O)Cc2ccccc2[N+](=O)[O-])n1 | 11.7% | nt | 84.9 | 17.7* | ? | 2.4%
COC(=O)CN(c1ccccc1)S(=O)(=O)c1ccccc1 | nt | 2.9% | 19.2 | 1.0 | 21.5% | 6.7%
SMILES | Pf growth 48h | NS1 function inh | Shiga inhibitor | Cycloheximide cs | Pf growth 96h | Sm TGR inh
Cc1ccc(CNC(=O)c2ccc(N(C)C)cc2)cc1 | 43.4% | nt | 60.5* | 22.7* | 21.0% | -3.4%
Oc1c(C(c2ccc(Cl)cc2)N2CCCC2)sc2nc(-c3ccco3)nn12 (centres undefined) | nt | nt | nt | nt | nt | 1.0%
CCC(=O)Nc1ccc(-c2ccc(N3CCN(C)CC3)nn2)cc1 | 26.9% | 9.6% | 34.7* | 26.2* | 28.6% | -9.9%
Cc1nn(CCC(=O)NC(C)C)c(=O)c2nn(-c3ccccc3)c(C)c12 | nt | nt | nt | nt | nt | 0.2%
Nc1c(C(=O)CSc2nncn2-c2ccccc2)c(=O)[nH]c(=O)n1C1CC1 | ? | nt | nt | nt | 11.7µM* | -20.6%
Cc1nc(C(=O)N2CCCC(C(=O)c3cccc(OC(C)C)c3)C2)cs1 (centres undefined) | -0.9% | -26.2% | -5.7 | 10.9 | ? | ?
CCOC(=O)C1CCN(c2ncnc3c2[nH]c2cccc(OC)c23)CC1 | ? | -8.8% | -12.4 | -2.7 | ? | 0.0%
COc1cc(-c2n[nH]c(=S)n2-c2ccc(Br)cc2)cc(OC)c1OC | 0.0% | 1.9% | -14.2 | -2.7 | -10.1% | -18.0%
CC(=O)c1ccc(NC(=S)N2CCC(Cc3ccccc3)CC2)cc1 | -5.3% | 2.0% | 48.7 | 17.3* | 11.3% | 11.0%
COc1cccc(N(C(=O)Cn2nnc3ccccc32)C(C(=O)NCc2ccco2)c2cccnc2)c1 (centres undefined) | 8.28µM* | 4.8% | -7.8 | -3.7 | nt | -15.1%
CC1(C(=O)Oc2ccccc2)Cc2ccccc2C(=O)O1 (centres undefined) | 0.0% | -7.9% | 14.2 | 1.5 | -27.6%[5.75 µM] | -2.3%
Cc1ccc(/C=N/N2CCN(Cc3ccccc3)CC2)cc1 | 18.8% | nt | 37.7 | 16.9* | 33.4% | 56.2%
O=C(COC(=O)C1CC2C=CC1C2)NCCc1ccccc1 (centres undefined) | 21.7% | -4.3% | 24.8 | 20.4* | -8.9% | 3.8%
N#Cc1c(NC(=O)c2ccc(Cn3cc(Br)cn3)o2)sc2c1CCCCC2 | 20.6% | -18.9% | 102.7 | 38.8* | ? | 2.3%
CCc1nn2c(=O)cc(COC(=O)c3ccccc3NC(=O)COc3ccc(C)c(C)c3)nc2s1 | nt | nt | nt | nt | nt | 1.9%
CC1CCC2C(C1)OS(=O)(=O)NC2(C)C (centres undefined) | -3.9% | 9.2% | -0.1 | 1.0 | 13.7% | -15.4%
CCN(CC)CCNC(=O)Cn1ncc2c([nH]c3ccccc32)c1=O | nt | nt | nt | nt | nt | 3.6%
O=C(Nc1nc(-c2ccco2)cs1)c1ccccc1 | nt | -53.4% | 36.2 | 31.7* | 84.3% | -14.6%[11.4 µM]
CC(=O)c1ccc(N=Nc2ccc(C)cc2)cc1 | i | nt | 40.7* | 22.0* | 172.3% | -6.4%
COC(=O)c1cc(-c2ccc(C)cc2)c2c(=O)n(C)c(=O)n(C)c2n1 | nt | nt | nt | nt | nt | 2.8%
O=S(=O)(c1cc(F)ccc1F)N1CCN(c2ncccn2)CC1 | 12.9% | 22.5% | -7.0 | 8.4 | -6.3% | 4.4%
